Among all 320,000 compounds or so, about 2,100 (0.66%) were called active. About 53% were inconclusive and are not listed. Calls follow the shape of the dose curve; as a rule, active = well fitted inhibition curve with a large enough effect in the signal ratio, with a control signal flat (not every such curve was filed as active); inconclusive = small, poorly fitted or top-dose-only effect, or effect the other way, or a change in a side signal; inactive = flat fitted curve, though single readings scatter; the % refers to the signal ratio. The list comes from a sample in which actives are over-represented; it also holds similar structures and randomly drawn compounds.
Potency is read from the fitted curve at half-maximal effect.

The assay is described as follows: qHTS Assay for Lipid Storage Modulators in Drosophila S3 Cells.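 As to cell number change: cells counted by Cell Tracker Red CMTPX staining in the red channel.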 As to lipid storage change, negative = inhibition: % is scaled to controls: 0 for no effect and ±100 for the full control effect. The settings on record: BODIPY lipid droplet fluorescence, 18-24 h, cells fed with added oleic acid; cell number change: measured here: cell count max response; series mostly up to 46.1 µM. The source says: NIH Molecular Libraries Probe Production Centers Network [MLPCN] NIH Chemical Genomics Center [NCGC] MLPCN Grant: 1 R03 MH085686-01 Assay Submitter (PI): Beller, Mathias; Max-Planck-Institut fur Biophysikalische Chemie NCGC Assay Overview: Storing lipids as a reservoir for energy or the anabolism of elementary metabolites is a common feature of probably all cells and is conserved from bacteria to humans. The universal cellular lipid storage organelle is the so-called lipid storage droplet (LD). Although ubiquitous, LDs share a simple structure composed of a hydrophobic core that harbors the storage lipids, which is shielded by a droplet-specific phospholipid monolayer to which proteins are attached. The current model of LD biogenesis involves an incorporation of the lipid core into the membrane leaflets of the endoplasmic reticulum (ER) followed by a subsequent budding-like maturation of a LD, which ultimately pinches off. Once released, LD volume can increase by localized lipogenesis or fusion of existing droplet. Storage lipids are re-mobilized enzymatically by lipase activity. Lipase regulation in the adipocyte is heavily studied and involves multiple components including catecholamine signaling, the LD-associated proteins Perilipin and comparative gene identification (CGI-58) and at least two lipases named hormone sensitive lipase (HSL) and adipocyte triglyceride lipase (ATGL). LD regulation outside of the adipocyte is poorly understood and only few components are known. However, there is an urgent need to learn more about ectopic fat depots as mislocalized storage of lipids, for example in the liver or muscle, is an eminent health problem associated with insulin resistance or the metabolic syndrome. We developed a laser-scanning cytometer assay to enable 1,536-well screening and combined the results of the small molecules screen with an RNAi database based on lipid storage.
Triacsin C (Sigma-Aldrich T-4540), an inhibitor of long-chain fatty acyl CoA synthetase that blocks synthesis of triglycerides, was used as a positive control for lipid under-storage. A total of 23 nL of compound solution of different concentrations were transferred to the assay plates using a Kalypsys pin tool equipped with a 1,536-pin array containing 10-nL slotted pins (FP1S10, 0.457-mm diameter, 50.8 mm long; V&P Scientific). One microliter of oleic acid (400 uM) was added, and the plate was lidded with stainless steel rubber gasket lined lids containing pinholes. […] Fluorescence was detected by excitation of the fluorophores with a 488-nm laser on an Acumen Explorer (TTP Lab Tech). The total intensity in channel 2 (500-530 nm) reflected lipid droplet accumulation. Cells were detected using channel 3 (575-640 nm) with 5-um width and 100-um depth filters. The ratio of the number of objects in PMT channel 2 over the number of objects in PMT channel 3 was also calculated. Percent activity was computed relative to an internal control (100% inhibited lipid droplet deposition due to the presence of 20 uM Triacsin C), which was added to 32 wells/plate.
Background: Quantitative high-throughput screening tests each substance at several concentrations.
As for `CC1(C)CC(NC(=S)Nc2ccc([N+](=O)[O-])cc2)CC(C)(C)N1`, the Potency entry is “inactive” and the cell number change came out at 15.8%. As to `O=C(CCCCCNC(=O)c1ccccc1)N/N=C/c1ccccc1O`, the Potency is 9.2 µM (active) and the cell number change is -19.4%. As for `COc1ccc(-n2c(=S)[nH]c3cc(C(=O)NCc4ccccc4)ccc3c2=O)c(OC)c1`, the Potency result is “inactive” and the cell number change is 8.56%.

With `O=C(CBr)Nc1c2c(nn1-c1ccccc1)CSC2`, the Potency entry is “inactive” and the cell number change was 23.5%. As to `Cc1ccc(NC(=O)COC(=O)C2CCC(=O)N2)c(S(=O)(=O)N2CCOCC2)c1` (configuration not stated), the Potency is 3.66 µM (active) and the cell number change came to 2.3%.

`COc1ccc(CCNc2nc(-c3cccnc3)nc3ccccc23)cc1OC`: the Potency is 9.2 µM (active) and the cell number change is 0.794%. Taken in the same sequence, the figures for `COc1ccc(NC(=O)C2=CC(c3ccc(C)cc3)=NS(=O)(=O)N2C)cc1OC` were “inactive” and -8.07%.

Turning to `Cc1cccc(NC(=O)CSc2nnc(CNC(=O)c3ccco3)o2)c1`, the Potency entry was “inactive” and the cell number change came to -11.3%. On the same counts, the results for `CC(NC(=O)c1ccco1)c1nc(-c2ccc(C(C)(C)C)cc2)no1` (configuration not stated) are “inactive” and -0.87%. On the same counts, the results for `COC(=O)C(C)n1nc(C)n(-c2ccc(C)cc2)c1=O` (configuration not stated) are “inactive” and -11.2%.

For the molecule `CCN(CC)C(=O)c1[nH]cnc1C(=O)N[C@@H](CC(C)C)C(=O)OCc1ccccc1`, the Potency result is “inactive” and the cell number change was -10.8%. With `Nc1c(Cl)c(Cl)nc(C(=O)OCC(=O)NC2CCCCC2)c1Cl`, the Potency is 9.2 µM (active) and the cell number change was -8.54%. Taken in the same sequence, the figures for `O=C(CN1CCN(S(=O)(=O)N2CCOCC2)CC1)Nc1cc(Cl)cc(Cl)c1` were “inactive” and 10%. On the same counts, the results for `Cc1cc(C)c(NC(=O)CS(=O)CC(=O)NCC2CCCO2)c(C)c1` (configuration not stated) are “inactive” and 3.77%. On to `CC(=O)N1c2ccccc2NC2=C(C(=O)CCC2)C1c1ccc(F)cc1` (configuration not stated), for which the Potency result is “inactive” and the cell number change was 1.82%. `O=C(Nc1ccccc1O)c1nc(Cl)ccc1Cl`: the Potency entry is “inactive” and the cell number change was 9.99%. Taken in the same sequence, the figures for `O=C(Cc1cccc2ccccc12)Nc1ccc(N2CCOCC2)cc1` were “inactive” and -1.09%. As to `Cc1ccsc1/C=C/c1n[nH]c(=O)c(C#N)c1C`, the Potency entry was “inactive” and the cell number change came out at 22.2%. On the same counts, the results for `COc1ccc(C2CC(c3cccs3)=NN2C(=O)CSc2nc3ccccc3o2)cc1` (configuration not stated) are 9.2 µM (active) and -8.56%. For the molecule `CS(=O)(=O)NCc1ccc(C(=O)NC2CCCCC2)cc1`, the Potency result is “inactive”.

For `CCOc1ccc(NS(=O)(=O)c2cc(C(=O)N3CC(C)OC(C)C3)ccc2C)cc1` (configuration not stated), the Potency entry is “inactive”. As to `CCN(CC)C(=O)C1CCN(S(=O)(=O)c2ccc(-n3cnnn3)cc2)CC1`, the Potency result is “inactive” and the cell number change stood at 1.39%. Taken in the same sequence, the figures for `Cc1c(Cc2ccccc2)c(=O)oc2cc(OCC(=O)N3CCC(C(N)=O)CC3)ccc12` were “inactive” and 23.5%. Turning to `COc1ccc(S(=O)(=O)N(C)CC(=O)N2CCC(C(N)=O)CC2)cc1`, the Potency is 14.6 µM (active) and the cell number change was -9.84%. On to `CN(C)CCCN(C(=O)c1ccc(S(=O)(=O)N2CCOCC2)cc1)c1nc2ccc(F)cc2s1`, for which the Potency result is “inactive” and the cell number change is 15.4%.

Take `CC1CN(C(=O)c2ccccc2OCc2ccc(Cl)cc2Cl)CC(C)O1` (configuration not stated): the Potency was 0.651 µM (active) and the cell number change was -15%. Take `COC(=O)c1ccc(COC(=O)c2cnccn2)cc1`: the Potency entry is “inactive” and the cell number change was found to be 9.29%. Regarding `COc1ccc(C2CC(c3cccs3)=NN2C(=O)c2ccccc2)cc1OC` (configuration not stated), the Potency result is “inactive” and the cell number change was determined as 0.175%. Turning to `COc1cccc(NC(=O)CC2C(=O)NC3CCCCC3N2C(=O)c2ccc(F)cc2)c1` (configuration not stated), the Potency entry is “inactive” and the cell number change is 36.9%. On the same counts, the results for `COCCN(C(=O)c1ccccc1)c1nc(-c2ccc(OC)cc2)cs1` are “inactive” and -13.2%. On the same counts, the results for `CCN(CC)CCNC(=O)CCc1n[nH]c(=O)c2ccccc12` are “inactive” and -11.1%. Taken in the same sequence, the figures for `Cc1ccc(Cl)cc1NC(=S)N(CCN(C)C)C(C)c1ccccn1` (configuration not stated) were “inactive” and 25.6%. As to `CCOC(=O)/C(=N/Nc1ccc(OC)cc1)N1CCCc2ccccc21`, the Potency result is “inactive” and the cell number change was -4.8%. Consider `COc1ccc(NC(=O)CSCc2cc(=O)n3c(C)csc3n2)cc1`, for which the Potency result is “inactive” and the cell number change is 4.18%. Taken in the same sequence, the figures for `Cc1ccc(S(=O)(=O)Nc2nnc(CC(C)(C)C)s2)cc1` were “inactive” and -2.43%. Taken in the same sequence, the figures for `Cc1ccccc1C(=O)Nc1ccc2nc3n(c(=O)c2c1)CCCC3` were “inactive” and 22.5%. Take `CC1CN(C(=O)Cn2c(=O)oc3ccccc32)CC(C)O1` (configuration not stated): the Potency entry was “inactive” and the cell number change is 13.4%. For the molecule `CC(OC(=O)CNC(=O)c1ccc(Cl)cc1)C(=O)NC1CCCCC1C` (configuration not stated), the cell number change amounted to 3.37% and the lipid storage change, negative = inhibition was -18.8% [at 0.0737 µM] (inactive).

For `CCc1cccc2c(C(=O)COC(=O)c3cccc(S(=O)(=O)N(C)C4CCCCC4)c3)c[nH]c12`, the Potency result is “inactive” and the cell number change turned out to be 6.53%. For the molecule `COc1ccc(N2CCN(CC(O)COc3cc(C)ccc3C)CC2)cc1` (configuration not stated), the Potency entry is “inactive” and the cell number change is -17%.

Consider `O=C(CCN1C(=O)C2C3C=CC(C3)C2C1=O)NC1CCCCC1` (configuration not stated), for which the Potency result is “inactive”. On to `COc1ccccc1NC(=O)c1sc(Cl)nc1C`, for which the Potency result is “inactive” and the cell number change worked out at 1.65%. On the same counts, the results for `C/C(CC(=O)Nc1ccc(Cl)cc1Cl)=N\NC(=O)c1ccncc1` are “inactive” and 23%. Taken in the same sequence, the figures for `CCN(CC)c1ccc(C=C2C(=O)OC(c3ccccc3)OC2=O)cc1` (configuration not stated) were “inactive” and 18.7%. On the same counts, the results for `CC12CN3CCN(CC(C3)C1(O)CN1CCOCC1)C2` (configuration not stated) are 4.61 µM (active) and 0.875%. Consider `CC1(C)Cc2cccc(OCC(=O)NCc3ccc(F)cc3)c2O1`, for which the Potency entry is “inactive” and the cell number change was 2.51%. Consider `N/C(Cc1ccc([N+](=O)[O-])cc1)=N\OC(=O)c1ccc(Br)cc1`, for which the Potency is 8.2 µM (active) and the cell number change is 0.393%. Consider `Cc1cc(CN2CCC(N3CCC(C(=O)NC4CC4)CC3)CC2)cc(C)c1O`, for which the Potency entry was “inactive” and the cell number change stood at -10.6%. On to `CCCCC[C@H]1CN(CCc2ccccc2)C(=O)[C@@H]1CC(=O)NCc1ccc(OC)cc1`, for which the Potency result was “inactive” and the cell number change was -13.8%. Consider `c1ccc(N2CC[N+]3(CCCC3)CC2)nc1`, for which the Potency entry is “inactive” and the cell number change is 0.943%. On the same counts, the results for `Cc1c(C(N)=O)sc2ncn(CC(=O)N(C)C3CCCCC3)c(=O)c12` are “inactive” and 7.26%. Taken in the same sequence, the figures for `O=C(O)c1ccc(-c2nnc(-c3cccc(Br)c3)o2)cc1` were “inactive” and 12.2%. Taken in the same sequence, the figures for `O=C1C2CC=C(Cl)CC2C(=O)N1CCC[n+]1cccc2ccccc21` (configuration not stated) were “inactive” and -1.42%.

With `Cc1ccccc1-n1c(Cn2c(=O)sc3ccccc32)nnc1SCC(=O)N1CCOCC1`, the Potency entry is “inactive” and the cell number change was found to be -4.41%.

Regarding `Nn1c(SCC(=O)Nc2ccccc2)nnc1-c1cccnc1`, the Potency entry is “inactive”. For the molecule `CC(C)CC(=O)/C=C/n1c(=S)oc2ccccc21`, the Potency is 23.1 µM (active) and the cell number change was -3.17%. For `COCCN(C(=O)COC(=O)/C(=C/c1ccccc1)NC(C)=O)c1c(N)n(Cc2ccccc2)c(=O)[nH]c1=O`, the Potency result is “inactive” and the cell number change amounted to -11.6%.

For `Cc1nc2ccccc2n1CSc1ccccc1`, the Potency result is “inactive” and the cell number change came to 7.45%.

The values are drawn from PubChem BioAssay AID2685 (National Center for Advancing Translational Sciences (NCATS), 2010).
